Screening data (PubChem BioAssay)
TDP1 cell noCPT = qHTS for Inhibitors of human tyrosyl-DNA phosphodiesterase 1 (TDP1): qHTS in cells in absence of CPT. hit rate 15% among 420,000. DT40 Tdp1-/- hTDP1 cells, no CPT, ATP luminescence, 48 h. Potency, µM (top dose mostly 46.2 µM), inactives show at the highest dose activity change, negative = growth inhibition, most hits filed as inhibitors; also: potency is read from the fitted curve at half-maximal effect; nearly all actives have a fitted effect of over 55% in size
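DT40 Tdp1-/-;hTDP1 cells, no CPT (DMSO vehicle only), 400 cells/well; compounds pin-transferred; ≥48 hr, 37 °C; CellTiter-Glo 30 min RT dark, luminescence read.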
TDP1 block = inhibitors of human tyrosyl-DNA phosphodiesterase TDP1 | recombinant TDP1, AlphaScreen DNA substrate cleavage | Potency, µM (doses to about 130 µM), without a hit: top-dose activity change, negative = inhibition, most hits filed as inhibitors | hit rate 0.28% among 350,000 | AID 485290; also: potency is read from the fitted curve at half-maximal effect; nearly all actives have a fitted effect of over 40% in size
Target sequence (Q9NUW8 whole entry, looked up): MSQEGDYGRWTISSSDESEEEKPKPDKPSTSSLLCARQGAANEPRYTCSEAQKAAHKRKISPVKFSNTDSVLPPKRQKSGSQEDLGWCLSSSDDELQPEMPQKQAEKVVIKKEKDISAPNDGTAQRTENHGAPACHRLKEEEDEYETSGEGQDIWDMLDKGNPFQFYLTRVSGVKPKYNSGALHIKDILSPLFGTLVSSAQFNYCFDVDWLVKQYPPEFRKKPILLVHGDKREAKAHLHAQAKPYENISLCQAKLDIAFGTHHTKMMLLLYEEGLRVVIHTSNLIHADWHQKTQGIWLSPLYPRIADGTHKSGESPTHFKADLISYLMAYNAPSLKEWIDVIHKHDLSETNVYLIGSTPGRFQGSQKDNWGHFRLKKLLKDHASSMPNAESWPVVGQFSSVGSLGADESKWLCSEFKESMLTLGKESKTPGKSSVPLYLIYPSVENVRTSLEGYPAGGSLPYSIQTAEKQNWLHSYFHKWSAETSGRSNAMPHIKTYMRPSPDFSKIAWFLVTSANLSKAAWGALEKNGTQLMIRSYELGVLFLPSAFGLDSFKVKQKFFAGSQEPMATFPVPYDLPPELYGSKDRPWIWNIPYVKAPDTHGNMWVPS
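E. coli-derived human Tdp1, 1 nM final. Cpd preinc 15 min RT; substrate 15 nM final, 5 min RT; AS bead mix 10 ug/ml final, 10 min RT. Signal loss = tyrosine-FITC cleavage. No-enzyme wells = max signal.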
IL-1B inflam inh = inflammasome signaling inhibition, IL-1 beta readout. THP-1 LPS/ATP IL-1B secretion, AlphaLISA, 16 h; stronger effect = lower value. activity change, % at 57.5 µM. hit rate 4.7% among 360,000. AID 743279; in the data active = activity change below about -50%; inconclusive = mostly about -30% to -49%
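THP-1 cells pretreated 1 hr with compounds (up to 57.5 uM final), then stimulated with LPS (250 ng/mL final) plus ATP (1.25 mM final); secreted IL-1B measured by AlphaLISA after 16 hr, decreased signal indicating inhibition.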
Giardia kill = Giardia lamblia killing. hit rate 0.15% among 340,000. Giardia lamblia trophozoite viability. activity change, % at 7.66 µM, hits read low. AID 540267; in the data active = activity change below about -80%; inconclusive = between about -30% and that limit;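 also: parasites exposed to compound for two days anaerobically before the ATP read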
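Viability, read as ATP luminescence: trophozoites at 100 cells/well, compound added, 48 hrs anaerobic at 37 deg C, then 15-30 min room-temperature development before reading.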
ELG1 DNA repair = blocks ELG1-dependent DNA repair in HEK293T cells; HEK293T ELG1-luciferase reporter, luminescence, 16 h; DNA damage induced by 5-fluorouridine; Potency, µM (doses to about 46.1 µM), for inactives: top-dose activity change, negative = inhibition, actives largely listed as inhibitors; hit rate 2.3% among 330,000; AID 504467; also: potency is read from the fitted curve at half-maximal effect; nearly all actives have a fitted effect of over 55% in size
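Reporter activity after DNA damage by 5-fluorouridine is monitored. Compound-treated cells incubate 16 hr at 37 °C, then ONE-Glo is added for 30 min before luminescence reading.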
TDP1 cell CPT = growth inhibition of DT40 Tdp1-/-;hTDP1 cells with camptothecin (screen for TDP1 inhibitors); chicken DT40 Tdp1-/-;hTDP1 cells + 20 nM CPT, ATP luminescence, 48 h; Potency, µM (series often up to 46.2 µM), inactives show at the top dose activity change, negative = growth inhibition, most hits filed as inhibitors; hit rate 12% among 420,000; AID 686979; also: potency is read from the fitted curve at half-maximal effect; nearly all actives have a fitted effect of over 55% in size
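Chicken DT40 Tdp1-/- cells stably complemented with human TDP1 were seeded at 400 cells/well in medium containing 20 nM camptothecin, exposed to pin-transferred compounds, and grown at 37 °C for at least 48 hr. Viability was read as ATP luminescence.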
Starred values were filed as active, the others as inactive; u = inconclusive; x = no result shown; [ ] = remark or other dose. An excerpt weighted towards active compounds, which were near 19% of everything screened. Unless noted, calls follow the shape of the dose curve; as a rule, active = well fitted curve in the direction sought with a large enough effect; inconclusive = small, poorly fitted or top-dose-only effect, or another doubt; inactive = no such curve, though single readings can be large; an effect the other way counts as inactive or inconclusive. % is scaled to controls: 0 for no effect and ±100 for the full control effect.

SMILES	TDP1 cell noCPT	TDP1 block	IL-1B inflam inh	Giardia kill	ELG1 DNA repair	TDP1 cell CPT
CCOC(=O)C1CCN(c2ncnc3cc(OC)c(OC)cc23)CC1	21µM*	5%	-19	-6	-9%	u
CCCNC(=O)c1c(CSc2ccc(Cl)cc2)noc1C(=O)NCc1ccccc1	u	x	u	-3	x	u
O=c1[nH]c(CSc2cccc[n+]2[O-])nc2ccccc12	u	4%	63	-24	u	10µM*
CCOC(=O)c1[nH]c2c(c1C)C(=O)CC(c1ccc(F)cc1)C2 (stereo unspecified)	0.65µM*	-1%	126	7	u	0.73µM*
COc1cc(OC)c(NS(=O)(=O)c2cc3c(cc2C)N(C(C)=O)CCO3)cc1Cl	u	8%	x	x	x	-24%
COc1ccc(Nc2cc(C(=O)NCc3cccnc3)c3ccccc3n2)c(OC)c1	x	5%	x	x	-16%	x
CN(C)c1ccc(/C=N\NC(=O)c2cccc3cc[nH]c23)cc1	6.5µM*	4%	-10	-1	u	u
CCCS(=O)(=O)NC(=O)C1(C)CCN(C(=O)c2cc(C(C)(C)C)nn2C)C1 (stereo unspecified)	-7%	x	-53*	x	x	3%
CCCCCOc1ccc(C(=O)NCC2(c3ccccc3)CCOCC2)cc1	u	-4%	-25	-5	33%	u
CN(CC(=O)NCCc1ccc(S(N)(=O)=O)cc1)S(=O)(=O)/C=C/c1ccccc1	-17%	2%	33	-7	2%	-21%
CCN(CC(=O)Nc1ccccc1C(F)(F)F)C(=O)c1ccc(-n2nc(C)c(CCC(=O)OC)c2C)cc1	21µM*	x	21	38	x	u
N#Cc1c(NC(=O)COC(=O)c2ccc(O)cc2O)sc2c1CCC2	u	22µM*	18	-19	1%	u
CC(=O)N1CCN(c2ccc(NC(=O)c3ccc(F)cc3)cc2)CC1	-13%	x	-5	0	-5%	8%
COCCNC(=O)CN1C(=O)c2cccnc2Oc2ccc(Cl)cc21	-11%	-1%	x	x	x	-1%
CCC1CCCCN1CCCNC(=O)c1ccc2c(c1)N(Cc1ccc(Cl)cc1)C(=O)c1ccccc1S2(=O)=O (stereo unspecified)	23µM*	10%	x	x	x	23µM*
CCN(CC)C(=O)Cn1ncc2c([nH]c3ccccc32)c1=O	-8%	1%	x	x	x	-12%
CCN(C[C@H]1N[C@@](CC)(C(=O)OC)[C@H]2C(=O)N(Cc3ccccc3)C(=O)[C@@H]12)C(=O)c1ccc(C)cc1	15µM*	1%	0	14	8.2µM*	u
O=C(c1ccc(-n2nc(C(F)(F)F)c3c2CCCC3)cc1)N1CCOCC1	u	-1%	4	16	5.2µM*	u
CC(C)c1cc(=O)oc2c3c4c(cc12)CCCN4CCC3	u	5%	-28	11	-2%	16µM*
COc1ccc(-n2nc([N+](=O)[O-])c(=NCCc3ccc(Cl)cc3)n2O)cc1	u	6%	-28	-84*	10%	u
CCc1ccc(-c2csc(NC(=O)C3=COCCO3)n2)cc1	u	3%	-12	-8	u	12µM*
CC[n+]1ccc(/C=C2\Sc3ccccc3N2CCCS(=O)(=O)[O-])c2ccccc21	2%	50µM*	58	-7	-8%	1%
COc1cc(CC(=O)OCC(=O)NCCc2ccc(S(N)(=O)=O)cc2)cc(OC)c1OC	15%	-3%[56.1 µM]	0	-8	14%	10%
CCOC(=O)C1=C(COC(=O)CC(C)c2ccccc2)NC(=O)NC1C (stereo unspecified)	-21%	1%	2	9	5%	5%
CCn1c(N2CCN(S(=O)(=O)c3ccc(OC)cc3)CC2)nc2ccccc21	u	x	-66*	6	u	u
SMILES	TDP1 cell noCPT	TDP1 block	IL-1B inflam inh	Giardia kill	ELG1 DNA repair	TDP1 cell CPT
Cc1ccc(NC(=O)CCN2CCN(CCO)CC2)cc1C	0%	-1%[12.3 µM]	x	x	x	-10%
CCCOc1ccccc1C(=O)Nc1ccc(S(=O)(=O)N2CCN(C)CC2)cc1	16µM*	5%	-16	3	u	18µM*
COc1cc(CNCCO)ccc1OCCc1ccccc1	26µM*	7%	-18	-2	u	u
COc1cc(=O)n2c(c1C(=O)N(C)Cc1nonc1C)CCN(C(=O)c1ccc(C)c(C)c1)CC2	0%	x	x	x	x	0%[9.04 µM]
COc1ccc(OC)c(CNC(=O)C(C)n2c(C)c3cnn(-c4ccccc4)c(=O)c3c2C)c1 (stereo unspecified)	12µM*	5%	x	x	x	u
CC(=O)N1CCN(c2nnc(-c3ccc(C)cc3)c3ccccc23)CC1	u	x	-22	13	-8%	5%
COc1ccccc1NC(=O)Nc1ccc(CC#N)cc1	-23%	3%	u	8	u	-12%
CC(=O)NC(CC(=O)NNC(=O)c1cccs1)c1ccccc1 (stereo unspecified)	-27%	x	-1	1	u	-16%
Cc1ccc(NS(=O)(=O)c2cc(NC(=O)C(C)Oc3ccccc3)ccc2C)c(C)c1 (stereo unspecified)	23µM*	0%	-2	16	u	u
CC(=O)ON1C(C)(C)CC(OC(=O)c2ccccc2)CC1(C)C	-27%	4%	16	-5	0%	21µM*
Cc1cc([N+](=O)[O-])ccc1NC(=O)CSc1nnc(C)n1C	-2%	x	-16	0	u	0%
CC(=O)Nc1cc(C(=O)N2CCN(C(=O)c3ccco3)CC2)cc2ncn(CCc3ccccn3)c12	-6%	x	x	x	x	-13%[9.04 µM]
